From article PMC5540273 (PLoS ONE, 2017) come the findings set out here.

Some test systems named below: SNRK; SRC; SRMS; SRPK1; SRPK2; SRPK3; STK16; STK33; STK35.
Common to all, as to conditions: concentration: 1 μM,replicates: in singlicate; n = 1
The test system of the next assay is T1, SNARK.
T1 construct: gene NUAK2
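Further: KINOMEscan kinase panel screen.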

Regarding `COC(=O)c1cccc(NC(=O)NC2CCN(c3ccnc(NCc4ccc(F)cc4)n3)CC2)c1` [GSK1379860], the “%Inh” value in the assay on SNARK came to 0%; in the assay with SNRK, 0%; in the assay on SRC it was 0%; in the assay on SRMS, 0%; with SRPK1, 61%; with SRPK2, 0%. For the same molecule, the “%Inh” value with SRPK3, in the assay on STK16, in the assay with STK33 and with STK35 was 0% in each case.

In the case of `Cn1ccc2ncnc(Oc3ccc(NC(=O)Nc4ccnc(C(F)(F)F)c4)c(Cl)c3)c21`, the “%Inh” value in the assay with SNARK came to 0%; with SNRK it was 0%; with SRC, 13%; with SRMS, 0%; in the assay with SRPK1, 49%; in the assay with SRPK2, 0%. In addition, the “%Inh” value in the assay with SRPK3 was 0%; in the assay with STK16, 0%; in the assay on STK33, 0%; in the assay with STK35, 15%.

As to `CNC(=O)c1ccccc1Nc1nc(Nc2cccc(CS(C)(=O)=O)c2)ncc1C.O=CO` [GSK1520489], the “%Inh” value in the assay with SNARK came to 99%; with SNRK, 0%; in the assay with SRC, 100%; in the assay on SRMS it was 95.1%; in the assay on SRPK1, 95.4%; in the assay with SRPK2 it was 24%. In addition, the “%Inh” value in the assay on SRPK3 is on record as 75%; in the assay with STK16, 99.3%; in the assay on STK33, 93.2%; with STK35, 34%.

Regarding `C[C@@H]1CNc2c(sc3ccc4nc(-c5ccncc5)ccc4c23)C(=O)N1`, the “%Inh” value in the assay on SNARK is recorded as 53%; with SNRK, 11%; with SRC, 1%; in the assay on SRMS, 0%; in the assay on SRPK1, 23%; with SRPK2, 0%. In addition, the “%Inh” value is listed as 31% with SRPK3, 13% in the assay with STK16, 60% in the assay on STK33 and 0% in the assay on STK35.

On to `Cc1ccc(CC(=O)N2CCc3cc(-c4cn(C)c5ncnc(N)c45)ccc32)cc1` [GSK2634758], for which the “%Inh” value in the assay with SNARK is listed as 37%; with SNRK, 8%; with SRC it was 0%; in the assay with SRMS it was 6%; with SRPK1, 13%; in the assay on SRPK2 it was 31%. In addition, the “%Inh” value in the assay with SRPK3 is 10%; in the assay with STK16, 100%; with STK33, 0%; in the assay with STK35, 5%.

Take `Cn1ccc2ncnc(Oc3ccc(NC(=O)Nc4cccc(C(F)(F)F)c4)c(F)c3)c21`: the “%Inh” value with SNARK was found to be 0%; with SNRK it was 0%; in the assay on SRC it was 2%; with SRMS, 0%; with SRPK1 it was 23%; in the assay on SRPK2, 49%. The “%Inh” value in the assay on SRPK3 is recorded as 23%; in the assay on STK16 it was 0%; in the assay with STK33, 64%; with STK35 it was 4%.

On to `O=C(NCC1CC1)c1ccc(-c2cc(C(=O)NC3CC3)ccc2F)cc1` [GW810445], for which the “%Inh” value is 0% with SNARK; 0% in the assay on SNRK; 9% in the assay on SRC; 2% with SRMS; 0% in the assay with SRPK1; 0% in the assay on SRPK2. The “%Inh” value with SRPK3 amounted to 0%; in the assay with STK16, 4%; with STK33, 0%; with STK35 it was 0%.

Consider `Cc1cccc2c(-c3ccncc3)c(-c3ccc(F)cc3)nn12.Cl` [GW461487], for which the “%Inh” value in the assay with SNARK was found to be 17%; in the assay with SNRK it was 0%; with SRC it was 0%; in the assay with SRMS, 0%; with SRPK1, 0%; with SRPK2, 0%. For the same molecule, the “%Inh” value is recorded as 100% in the assay on SRPK3, 4% in the assay on STK16, 0% with STK33 and 0% in the assay on STK35.

As for `FC(F)(F)c1cc(Br)cc(Nc2nccc(-c3cnn4ncccc34)n2)c1` [GW810578], the “%Inh” value was 47% with SNARK; 0% with SNRK; 39% in the assay with SRC; 6% in the assay on SRMS; 9% in the assay on SRPK1; 0% with SRPK2. The “%Inh” value is 0% in the assay on SRPK3, 42% with STK16, 12% in the assay with STK33 and 9% in the assay with STK35.

In the case of `C[C@@H]1CNc2c(sc3ccc4nc(-c5ccc(O)cc5)ccc4c23)C(=O)N1`, the “%Inh” value in the assay on SNARK came out at 85%; in the assay with SNRK, 2%; with SRC it was 0%; in the assay on SRMS, 0%; in the assay on SRPK1, 0%; in the assay with SRPK2, 0%. Moreover, the “%Inh” value is on record as 24% in the assay on SRPK3, 30% with STK16, 78% in the assay on STK33 and 9% in the assay with STK35.

As for `CN1CCN(CCCNc2nccc(-c3c(-c4ccc(F)cc4)nn4cc(C(N)=O)ccc34)n2)CC1` [GW622475], the “%Inh” value was 14% in the assay on SNARK; 0% in the assay on SNRK; 19% in the assay on SRC; 0% with SRMS; 43% in the assay on SRPK1; 0% with SRPK2. Besides, the “%Inh” value in the assay with SRPK3 is recorded as 1%; with STK16, 25%; in the assay on STK33, 26%; in the assay on STK35, 0%.

In the case of `Cc1ccc(C(=O)Nc2ccc(Oc3ccc4nc(NC(=O)C5CC5)cn4c3)c(F)c2)c(=O)n1-c1ccccc1`, the “%Inh” value is listed as 0% in the assay on SNARK; 0% with SNRK; 11% in the assay with SRC; 0% in the assay on SRMS; 0% with SRPK1; 23% in the assay with SRPK2. The “%Inh” value in the assay on SRPK3 is given as 25%; in the assay with STK16, 17%; with STK33 it was 24%; in the assay on STK35 it was 0%.

Take `O=C(Nc1ccc(Oc2ccc3nc(NC(=O)C4CC4)cn3n2)c(F)c1)c1cccn(-c2ccccc2)c1=O`: the “%Inh” value was 0% in the assay with SNARK; 3% in the assay with SNRK; 10% with SRC; 0% in the assay with SRMS; 14% with SRPK1; 16% with SRPK2. Besides, the “%Inh” value is reported as 24% with SRPK3, 0% in the assay with STK16, 23% with STK33 and 0% in the assay with STK35.

Turning to `CCn1c(-c2nonc2N)nc2cncc(Br)c21` [SB-738004], the “%Inh” value with SNARK worked out at 31%; in the assay on SNRK, 0%; in the assay on SRC, 0%; in the assay with SRMS, 0%; in the assay on SRPK1, 0%; in the assay on SRPK2, 36%. The “%Inh” value with SRPK3 is reported as 0%; in the assay on STK16, 27%; in the assay on STK33, 13%; with STK35, 0%.

For `Cc1cccc(-c2nc(Nc3ccncc3)c3sccc3n2)n1` [GW869641], the “%Inh” value with SNARK stood at 29%; in the assay with SNRK it was 25%; in the assay on SRC, 12%; with SRMS, 21%; with SRPK1 it was 7%; in the assay with SRPK2 it was 0%. In addition, the “%Inh” value in the assay on SRPK3 is 24%; in the assay on STK16 it was 16%; in the assay with STK33, 27%; in the assay with STK35, 1%.

Regarding `CS(=O)c1ccc(-c2coc3ccc(-c4n[nH]c(=O)o4)cc23)cc1` (stereo not shown), the “%Inh” value is 21% in the assay on SNARK; 10% in the assay with SNRK; 22% in the assay with SRC; 0% in the assay on SRMS; 0% in the assay on SRPK1; 1% with SRPK2. Moreover, the “%Inh” value with SRPK3 was 0%; in the assay on STK16, 52%; with STK33, 0%; in the assay on STK35, 9%.
